# Bioassay records (PubChem)
# Mdm2 MdmX PPI = human Mdm2/MdmX binding inhibition | SaOS-2 split-luciferase Mdm2/MdmX complementation, luminescence | actives 3% (n = 330,000) | inhibition, % at 8 µM | O15151+Q00987;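 active means inhibition of at least 50% at 8 µM in the primary screen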
# Target sequence (O15151 whole entry, looked up): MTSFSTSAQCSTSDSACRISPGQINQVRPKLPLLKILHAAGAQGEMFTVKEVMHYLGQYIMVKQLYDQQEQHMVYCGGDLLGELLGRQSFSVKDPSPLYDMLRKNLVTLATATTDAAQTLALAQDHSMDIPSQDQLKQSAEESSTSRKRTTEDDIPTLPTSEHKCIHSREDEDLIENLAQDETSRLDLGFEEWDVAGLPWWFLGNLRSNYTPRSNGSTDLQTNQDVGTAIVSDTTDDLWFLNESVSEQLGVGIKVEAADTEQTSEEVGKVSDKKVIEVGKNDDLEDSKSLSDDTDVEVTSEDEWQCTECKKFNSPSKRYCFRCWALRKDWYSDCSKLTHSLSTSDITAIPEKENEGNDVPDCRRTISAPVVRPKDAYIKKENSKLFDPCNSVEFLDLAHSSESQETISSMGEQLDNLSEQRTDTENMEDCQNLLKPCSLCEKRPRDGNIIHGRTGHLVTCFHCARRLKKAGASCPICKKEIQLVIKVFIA
# Target sequence (Q00987 whole entry, looked up): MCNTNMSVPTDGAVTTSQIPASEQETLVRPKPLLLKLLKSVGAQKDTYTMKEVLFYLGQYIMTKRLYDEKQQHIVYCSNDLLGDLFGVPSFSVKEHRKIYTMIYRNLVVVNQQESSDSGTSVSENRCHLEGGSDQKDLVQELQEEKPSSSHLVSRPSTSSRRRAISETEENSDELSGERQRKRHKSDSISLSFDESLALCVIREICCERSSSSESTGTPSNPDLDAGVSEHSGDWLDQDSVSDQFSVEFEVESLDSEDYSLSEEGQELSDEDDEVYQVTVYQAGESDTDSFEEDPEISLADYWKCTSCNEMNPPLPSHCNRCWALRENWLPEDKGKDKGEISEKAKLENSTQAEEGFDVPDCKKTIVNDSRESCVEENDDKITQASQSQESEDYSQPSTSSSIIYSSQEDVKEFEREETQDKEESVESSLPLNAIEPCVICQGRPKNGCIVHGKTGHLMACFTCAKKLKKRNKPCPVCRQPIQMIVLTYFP
# Beta cell apopt = blocks beta cell apoptosis; INS-1E cytokine-induced death, ATP luminescence, 48 h; percent of positive-control rescue, neutral wells zero; protection from apoptosis, % (no concentration beside the values); actives 0.8% (n = 300,000);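 active means Every replicate reaches about 75%, or at least half do and their mean reaches it too, limit read from the data; inconclusive means At least half of replicates reach the limit but their mean does not; inactive means Under half of replicates reach the limit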;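 further: 0% = cytokine-treated negative control wells and 100% = positive control rescue; higher means more ATP so stronger rescue from cytokine killing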
# Gli-Sufu antag = blocks Gli-Sufu signaling in a luciferase reporter. AID 588413. Sufu-KO-LIGHT fibroblasts, Gli luciferase reporter luminescence. inhibition, % at 5 µM. actives 0.74% (n = 340,000);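 active means inhibition above about 55%, limit read from the data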;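 further: 0% = DMSO-treated cells and 100% = wells with medium but no cells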
# PAX8 reporter = inhibitors of PAX8 transcriptional activity in RMG-I cells | RMG-I TPO-luciferase reporter, SteadyGlo, 24 h | actives 1.2% (n = 360,000) | AID 652154 | inhibition, % at 12.6 µM;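 active means mean replicate inhibition at least 60% with every replicate also reaching 60%; inconclusive means only one of the two criteria is met; inactive means mean below 60% and not all replicates reaching 60%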;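 further: luciferase light reporting Pax8 driven TPO promoter activity; plate controls were median of neutral control wells for no effect and mitoxantrone controls for full effect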
# CSC inhib = cancer stem cell inhibition. inhibition, % at 7.5 µM. AID 2717. cancer stem cell-like cells viability, luminescence. actives 1.1% (n = 300,000); in the data active means inhibition above about 75%; inconclusive means no clear call, values can overlap the other calls; tested in HMLE shEcad cells
# Shn3 inh set2 = inhibitors of Schnurri-3 3'UTR reporter in osteoblasts | Clone20 osteoblast Shn3 3'UTR firefly luciferase, 24 h | inhibition, % at 12.5 µM | actives 0.52% (n = 360,000) | AID 588674;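 active means mean inhibition of at least 75% with every replicate also reaching 75%; inconclusive means mean inhibition at least 75% but some replicate below; inactive means mean inhibition below 75%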;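 further: 0% = median of neutral control wells and 100% = pilot-screen positive control compound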
# Active calls of the source: *; ? = inconclusive; . = no result given. An excerpt weighted towards active compounds, which were near 4% of everything screened.
SMILES,Mdm2 MdmX PPI,Beta cell apopt,Gli-Sufu antag,PAX8 reporter,CSC inhib,Shn3 inh set2
COc1ccc(Cc2c(-c3ccc(OC)c(OC)c3)nc3c(C)cc(Br)cn23)c(C)c1,.,.,.,66.4*,.,-3.2
O=C(c1ccccc1)C(CN1CCCCC1)c1ccccc1 (stereo not given),.,.,7.3,68.7*,.,?
CCCc1c(-c2ccc(O)cc2)nn(-c2ccc(O)cc2)c1-c1ccc(O)cc1,45.6,-1.2,-17.4,.,83.8*,19.2
O=C(COCc1cc(-c2ccc3c(c2)OCO3)on1)N1CCN(c2cccc(C(F)(F)F)c2)CC1,13.3,-12.9,45.3,-5.8,119.3*,6.0
COc1ccc2c3c(n(C)c2c1)[C@@H](CO)N(C(=O)Nc1ccc(F)cc1)CC31CCN(S(=O)(=O)c2cccc(C)c2)CC1,.,.,.,81.0*,.,.
O=C(N/N=C\c1ccc(F)cc1)c1ccc(Cn2cc(Br)c([N+](=O)[O-])n2)o1,-3.7,0.1,-5.3,-12.6,67.6,9.9
CC(=NNC(=O)c1ccncc1)c1ccccc1O,.,.,9.3,-0.7,.,83.2
N/C(=N\OC(=O)c1ccc(Cl)c(Cl)c1)c1ccccn1,-135.8,2.5,-71.2,.,.,4.6
CCc1cnc(N2[C@H](C#N)[C@@H](c3ccc(C#CCC4CCCC4)cc3)[C@@H]2CO)s1,.,.,.,-11.9,.,.
CC(=O)Nc1ccc(NC(=O)CNC(=O)c2sc3ccccc3c2Cl)cc1,17.6,-0.6,2.6,-3.5,-7.6,-19.1
CCCC(=O)N1CC2(C1)CN(C(=O)C1CCOCC1)[C@H](CO)c1[nH]c3cc(OC)ccc3c12,.,.,.,-14.7,.,.
O=C(Nc1ccc(S(=O)(=O)N2CCOCC2)cc1)c1ccc(CN2CCc3ccccc3C2)cc1,32.1,123.4*,-10.9,.,-0.1,.
C[C@H]1CN([C@@H](C)CO)C(=O)Cc2cc(NC(=O)NC3CCCCC3)ccc2O[C@@H]1CN(C)Cc1ccc(-c2ccccc2)cc1,.,.,.,103.3*,.,.
CN1CCN(Cc2cc(=O)oc3cc4c(cc23)CCC4)CC1,7.5,-0.4,6.4,-3.9,7.8,-3.3
N#C[C@@H]1[C@H](c2ccccc2)[C@H](CO)N1S(=O)(=O)Cc1ccccc1,.,.,.,-17.5,.,.
O=C1c2cccc3c([N+](=O)[O-])ccc(c23)C(=O)N1Cc1cccnc1,.,.,3.3,33.7,.,49.3
Cc1cccc(S(=O)(=O)N2CCCCN3[C@H](CO)[C@@H](c4ccc(C#CC(C)C)cc4)[C@H]3C2)c1,.,.,.,24.1,.,.
CSc1ccccc1OCc1cc(C(=O)N2CCc3c(Cl)cccc3C2)no1,19.9,78.7*,-11.5,14.9,14.1,-4.5
O=C(Nc1cccc2ncccc12)c1ccc2c(c1)OCCO2,4.3,0.6,-66.5,.,4.5,-7.7
CC(C)NC(=O)N[C@H]1CC[C@H](CC(=O)NCCCN(C)C)O[C@@H]1CO,.,.,.,2.4,.,.
CCN1CCCC1CNC(=O)c1ccc(Sc2ccc(F)cc2)c([N+](=O)[O-])c1 (stereo not given),-3.1,-19.9,20.7,23.7,78.5*,0.7
Cc1cc(C(=O)NC2CCCc3c2cnn3-c2ccccc2F)nc(C)n1 (stereo not given),15.2,-15.9,-1.9,10.3,13.5,15.9
CC(=O)NN1C(=O)c2ccc3c4c(ccc(c24)C1=O)C(=O)N(NC(C)=O)C3=O,38.6,108.3*,20.2,13.5,41.8,-0.8
C[C@@H]1CN([C@@H](C)CO)C(=O)Cc2cc(NC(=O)NC3CCCCC3)ccc2O[C@H]1CN(C)Cc1ccc(-c2ccccc2)cc1,.,.,.,79.5*,.,.
C[C@@H]1CCCCO[C@@H](CN(C)CC2CCCCC2)[C@H](C)CN([C@H](C)CO)C(=O)c2cc(NS(=O)(=O)c3ccc(Cl)cc3)ccc2O1,.,.,.,92.4*,.,.
Cc1cc(C(=O)Nc2ccc3c(c2)C(=O)N(C)[C@@H]2CC[C@H](CC(=O)NCc4ccc(-c5ccccc5)cc4)O[C@@H]2CO3)no1,.,.,.,80.3*,.,.
CN(C)CC(=O)N1C[C@@H]2N[C@H](C1)C2c1ccc(-c2ccncc2)cc1 (stereo not given in full),.,.,.,-3.6,.,.
